The assay relates to WHIM30 (cells of a triple-negative basal-like breast cancer xenograft). Briefly: cell viability of combination (% of vehicle); higher = less cytotoxic. The settings on record: 1 µM; 72 h; partner dose: 10 nM. As to the method: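 PDX cells were treated for 72 h with each drug at 1 µM plus carfilzomib (10 nM; 100 nM for WHIM2). Luciferase viability is expressed as percent of vehicle.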
Consider `Cc1cc(C(C#N)c2ccc(Cl)cc2)c(Cl)cc1NC(=O)c1cc(I)cc(I)c1O` (stereo not given) [Closantel] + CC(C)C[C@H](NC(=O)[C@H](CCc1ccccc1)NC(=O)CN1CCOCC1)C(=O)N[C@@H](Cc1ccccc1)C(=O)N[C@@H](CC(C)C)C(=O)[C@@]1(C)CO1 [Carfilzomib], for which the “cell viability of combination” value came out at 16.8. Then `CCCCCCCCCCCCCCCC[N+](C)(C)C.[Br-]` [Cetrimonium Bromide (CTAB)] + CC(C)C[C@H](NC(=O)[C@H](CCc1ccccc1)NC(=O)CN1CCOCC1)C(=O)N[C@@H](Cc1ccccc1)C(=O)N[C@@H](CC(C)C)C(=O)[C@@]1(C)CO1 [Carfilzomib], with 12. With `Cc1cc(C(C#N)c2ccc(Cl)cc2)c(Cl)cc1NC(=O)c1cc(I)cc(I)c1[O-].[Na+]` (stereo not given) [Closantel Sodium] + CC(C)C[C@H](NC(=O)[C@H](CCc1ccccc1)NC(=O)CN1CCOCC1)C(=O)N[C@@H](Cc1ccccc1)C(=O)N[C@@H](CC(C)C)C(=O)[C@@]1(C)CO1 [Carfilzomib], the “cell viability of combination” value was determined as 17.8.

As for `CCCCCCCCCCCCCCCC[n+]1ccccc1.[Cl-]` [Cetylpyridinium Chloride] + CC(C)C[C@H](NC(=O)[C@H](CCc1ccccc1)NC(=O)CN1CCOCC1)C(=O)N[C@@H](Cc1ccccc1)C(=O)N[C@@H](CC(C)C)C(=O)[C@@]1(C)CO1 [Carfilzomib], the “cell viability of combination” value was 11.9. Then `CCCCCCCCCCCC[N+](C)(C)CCOc1ccccc1.[Br-]` [Domiphen Bromide] + CC(C)C[C@H](NC(=O)[C@H](CCc1ccccc1)NC(=O)CN1CCOCC1)C(=O)N[C@@H](Cc1ccccc1)C(=O)N[C@@H](CC(C)C)C(=O)[C@@]1(C)CO1 [Carfilzomib], with 9.06.

Source of the values: the supplement of paper PMC6992640.
